# Measured values as given in PubChem BioAssay AID743279 (National Center for Advancing Translational Sciences (NCATS), 2014).
# The campaign covered roughly 360,000 compounds. About 17,000 (4.7%) were called active. Roughly 5% stayed inconclusive and do not appear here. No stated cut-off is given here; in the data, active means activity change below about -50%; inconclusive means mostly about -30% to -49%; inactive means weaker than that. The entries come from a sample that favours actives as a whole.
# Test: qHTS for Inhibitors of Inflammasome Signaling: IL-1-beta AlphaLISA Primary Screen
# Details: THP-1 LPS/ATP IL-1B secretion, 16 h; at 57.5 µM, active compounds read low
# Procedure, shortened: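 THP-1 cells pretreated 1 hr with compounds (up to 57.5 uM final), then stimulated with LPS (250 ng/mL final) plus ATP (1.25 mM final); secreted IL-1B measured by AlphaLISA after 16 hr, decreased signal indicating inhibition.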
# On the % scale 0 is the no-effect control and ±100 the full control effect.
row,SMILES,activity change
1,COc1ccc(-c2c(C#Cc3ccccc3)c3ccccc3n2C)cc1,-16.3% (inactive)
2,Cc1ccc(S(=O)(=O)N2CC3C(=O)C[C@@H](c4ccccc4Cl)N(S(=O)(=O)c4ccc(C)cc4)C3CC2c2ccccc2)cc1 (stereo not given in full),-22% (inactive)
3,COCCNC(=O)C1CCCN(Cc2ccccc2Cl)CC1 (stereo not given),21.5% (inactive)
4,CC(=O)N1CCc2cc(Br)cc(S(=O)(=O)CCC(=O)Nc3c(C)n(C)n(-c4ccccc4)c3=O)c21,4.54% (inactive)
5,CCOn1c(=O)c(=O)n(O)c2ccccc21,33.6% (inactive)
6,Cc1cc(C)c2c(n1)nn1c(-n3ccnc3)cc(C)nc21,-75.6% (active)
7,Cc1ccc(S(=O)(=O)N2CCN(C(=O)COC(=O)/C=C/c3cccc(Cl)c3)CC2)c(C)c1,23.3% (inactive)
8,COc1ccc(S(=O)(=O)/N=C2\C=C(NS(=O)(=O)c3ccccc3)C(=O)c3ccccc32)cc1,36% (inactive)
9,CCOC(=O)Cc1csc(SCC(=O)Nc2ccc(C)cc2F)n1,21% (inactive)
10,OC(c1ccc(Cl)c(F)c1)c1ncc(-c2ccccc2Cl)[nH]1 (stereo not given),1.76% (inactive)
11,CCN(C(=O)CN1C(=O)/C(=C/c2ccc(F)cc2)SC1=S)C1CCS(=O)(=O)C1 (stereo not given),0% (inactive)
12,Cn1c(=O)c([N+](=O)[O-])c(Oc2ccccc2)c2ccccc21,-86.4% (active)
13,COc1ccc(CNC(=O)COC(=O)c2sccc2C)cc1OC,12.1% (inactive)
14,O=C(CSc1ccccc1F)NC1CCS(=O)(=O)C1 (stereo not given),-10.4% (inactive)
15,O=C(C[C@H]1CC[C@@H](NC(=O)c2ccncc2)[C@@H](CO)O1)NCC1CC1,0.19% (inactive)
16,O=C(NN=Cc1ccc([N+](=O)[O-])cc1)C1CC1,-3.03% (inactive)
17,Cc1ccc(C(=O)C[n+]2cc(-c3ccccc3)n3c2CCCCC3)cc1,-83.1% (active)
18,CC(=O)n1cc([C@H]2C=C(C(=O)N3CCOCC3)O[C@@H](OCc3ccc(CO)cc3)C2)c2ccccc21,-1.15% (inactive)
19,Brc1ccc2nc(-c3ccccc3)c(Cc3ccccc3)n2c1,28.2% (inactive)
20,COc1cc(C2C(C#N)=C(N)Oc3n[nH]c(-c4ccccn4)c32)cc(OC)c1OC (stereo not given),1.38% (inactive)

row,SMILES,activity change
1,CCOC(=O)C1CCCN(C(=O)/C=C/c2ccc(OC)cc2)C1 (stereo not given),-6.92% (inactive)
2,C[C@H](CO)N1C[C@H](C)[C@H](CN(C)C(=O)Nc2ccc3c(c2)OCO3)Oc2ncc(Br)cc2C1=O,-12.4% (inactive)
3,CC(=O)N1CCc2c(sc(NC(=O)CCS(=O)(=O)c3ccccc3)c2C#N)C1,inactive
4,COC(=O)c1ccc2c(=O)n(CCN3CCOCC3)c(SCC(=O)Nc3cccc(OC)c3)nc2c1,-19.5% (inactive)
5,COc1ccc(C(=O)COC(=O)c2nn(C)c(=O)c3ccccc23)c(OC)c1,-0.449% (inactive)
6,O=C(CCCN1C(=O)/C(=C/c2cccs2)SC1=S)Nc1ccc(O)cc1,-71.2% (active)
7,CC(=O)N1CCN(Cc2cc(=O)oc3cc(C)ccc23)CC1,19.5% (inactive)
8,CCc1nc2ccc(C(=O)N(C)CCN(C)C)cn2c1N(CC)CCOC,-19.3% (inactive)
9,O=C(Cc1ccccc1)NC(=S)Nc1ccc(N2CCCCC2)cc1,-8.88% (inactive)
10,COc1ccc(COC(=O)NC(C(=O)O)c2ccccc2)cc1 (stereo not given),7.03% (inactive)
11,CCN(CCCNC(=O)CCn1c(=O)[nH]c2ccsc2c1=O)c1ccccc1,-7.98% (inactive)
12,O=C(CN1C(=O)NC2(CCCCCCC2)C1=O)NCc1ccc(F)cc1,-15.9% (inactive)
13,CCN(C(=O)COC(=O)c1ccccc1O)c1cccc2ccccc12,-54.8% (active)
14,CC(O)CN(Cc1ccc(Cl)cc1)CC(C)O (stereo not given),-2.11% (inactive)
15,Cc1cccc(C(=O)OCC(=O)Nc2sccc2C(N)=O)c1C,-7.19% (inactive)
16,COc1ccc2[nH]c(C(=O)N/N=C/c3cc(OC)c(OC)c(OC)c3)cc2c1,-6.28% (inactive)
17,CCN(CC)CCNC(=O)c1sc2ncn(CC(=O)Nc3ccc(C)c(Cl)c3)c(=O)c2c1C,-75.6% (active)
18,CN(C)CCNc1ccc(-c2n[nH]c(=O)c3ccccc23)cc1[N+](=O)[O-],-56.7% (active)
19,CN(c1ccccc1)S(=O)(=O)c1cccc(NC(=O)Cc2ccc(Cl)cc2)c1,-55.5% (active)
20,CCc1nnc(NC(=O)c2cc(S(=O)(=O)N3CCN(CC)CC3)ccc2Cl)s1,18.8% (inactive)

row,SMILES,activity change
1,COc1cc2[nH]c(=O)n(Cc3ccc(C(=O)NC4CCN(Cc5ccccc5)CC4)cc3)c(=O)c2cc1OC,2% (inactive)
2,CCOc1ccc2nc(N3CCCN(C(=O)Nc4ccccc4C)CC3)c(C#N)cc2c1,-14.3% (inactive)
3,Cc1ccc(S(=O)(=O)CCC(=O)Nc2nnc(CC(C)C)s2)cc1,-3.21% (inactive)
4,Nc1[nH]c(C(=O)c2ccccc2)c(-c2ccncc2)c1C(=O)NCc1cccc2ccccc12,7.69% (inactive)
5,C=CC(=O)Nc1ccc(Nc2ccnc(Nc3ccc(N4CCN(C)CC4)cc3)n2)cc1,-83.2% (active)
6,CC(=O)C12CC(C)=C(C)CC1CC1C3CCC4=CC(=O)CCC4(C)C3CCC12C (stereo not given),-14.2% (inactive)
7,CN(C(=O)c1cccc(NC(=O)Cc2ccc(NC(=O)C3CCCN(C(=O)C4CCCC4)C3)cc2)c1)C1CCC1 (stereo not given),-10.6% (inactive)
8,CC(C)CC1C(=O)N(Cc2cn(Cc3ccco3)nn2)CCS(=O)(=O)N1Cc1ccc(-c2ccc(Cl)c(Cl)c2)cc1 (stereo not given),-82.3% (active)
9,COCc1c(N)c(C)nc(Cl)c1C#N,0% (inactive)
10,CC(Sc1nncn1C)C(=O)NCCC1=CCCCC1 (stereo not given),1.27% (inactive)
11,C=CCOc1ccc(/C=C2/C(=O)ON=C2C)cc1OCC,-98.7% (active)
12,COC(=O)[C@]12CCCCC=C1N(Cc1cccc3ccccc13)C(=O)[C@H](CC(=O)N1CCOCC1)C2,-7.21% (inactive)
13,CCCCCC(=O)N1C[C@H](O)[C@@H](n2cc(COC(=O)c3ccccc3)nn2)C[C@@H]1c1ccc(C)cc1,-14.9% (inactive)
14,COc1cccc2cc(-c3cc(=O)oc4cc(C)c(O)cc34)oc12,0.212% (inactive)
15,CC(=O)c1ccc(S(=O)(=O)NCc2nnnn2-c2ccccc2)cc1,8.11% (inactive)
16,CN(Cc1ccccc1F)c1cc2c(c3c1ccn3C)C1CCC2O1 (stereo not given),38.3% (inactive)
17,O=C(Nc1ccc(N2C(=O)c3cccc4cccc(c34)C2=O)cc1)c1ccc(N2CCCCC2)c([N+](=O)[O-])c1,-6.25% (inactive)
18,O=C(CSc1ccccc1)Nc1ccc(C(=O)Nc2cccc(O)c2)cc1,3.28% (inactive)
19,CC(C)(C)C(=O)c1c(N)[nH]c(C(=O)c2ccccc2)c1-c1ccc(F)cc1,19.8% (inactive)
20,COCC(=O)Nc1c(C(=O)N2CCCC2)oc2ccccc12,-21% (inactive)
